Measured values from PubChem BioAssay (NCI).
The panel holds about 83,000 compounds, 20% with a hit somewhere; the sample as a whole holds those more often.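 Results are percent growth after 48 hours of single-concentration exposure. 100 means growth as in untreated cells, lower positive values show inhibition; negative values down to -100 show cell death.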 Values without a mark were called inactive. Rule for the calls: active = growth percent below 10; inactive = the rest.

Test system: UACC-62 melanoma
Experiment: NCI-60 one-dose screen, 48 h (100 = growth as untreated, 0 = no growth, -100 = all killed)
Conditions: 10 µM unless noted

Compound | growth [%]
C=C(C)[C@@H]1CC[C@]2(C(=O)N3CCCNCC3)CC[C@]3(C)[C@H](CC[C@@H]4[C@@]5(C)CCC(=O)C(C)(C)[C@@H]5CC[C@]43C)[C@@H]12 | 99.1
COc1cc(NC(C)CN(CC(C)C)C(C)C)c2ncccc2c1 (centres undefined) | 106
Cc1c(C)c2c(c(C)c1NC(=O)CCCCCCC(=O)O)CCC(C)(CCCC(C)CCCC(C)CCCC(C)C)O2 (centres undefined) | 89.1
COc1ccc(OCC(CO)N2CCN(c3ccccc3)CC2)cc1 (centres undefined) | 97.2
COc1ccc(CCN2C(=O)C(C)(C)SC2=S)cc1OC | 92.7
Cc1nnc2nc(N)[nH]n2c1=O | 115
Cc1cc(Cl)c2c(N(C)C)cccc2n1 | 105
COc1ccccc1-n1cnc(N)c1C(=O)c1cc(OC)c(OC)c(OC)c1 | 29.1
N#CC1=C(N)Oc2c(c(N)nn2-c2ccccc2)C1c1ccc(Cl)cc1Cl (centres undefined) | 88.7
COc1ccc(NC(=O)c2ccc3c(c2)nc(-c2cc4ccccc4[nH]c2=O)n3-c2cc(C(C)(C)C)[nH]n2)cc1 | 85.6
Cc1ccc(Cc2cnc(NC(=O)/C=C/c3cccc(C)c3)s2)cc1 | 16.3
Oc1cccc2oc(=S)[nH]c12 | 101
COc1cc(/C=C/c2cc(/C=C/c3ccc(O)c(OC)c3)n(-c3ccccc3)c(=O)n2)ccc1O | 69.9
Cc1nn2c(-c3nc4cc(Cl)c(Cl)cc4[nH]3)c(-c3ccc(F)cc3)nc2s1 | 15.9
